The list is not random: actives were taken first. Their share in the collection is about 11%.
HP1b binding inh: inhibitors of HP1-beta chromodomain binding to methylated histone tails | Potency, µM (top dose mostly 114 µM), inactives show at the highest dose activity change, negative = inhibition, most hits filed as inhibitors | AID 540317 | actives 0.56% (n = 390,000) | AlphaScreen HP1-beta / biotin-H3K9me3 peptide binding; also: nearly all actives have a fitted effect of over 70% in size
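HP1-beta protein (50 nM final) preincubated 30 min at room temperature with biotinylated H3(1-18)K9me3 peptide (50 nM) in PBS pH 7.4, 0.01% Tween-20, then compound added for 30 min. AlphaScreen streptavidin donor/nickel chelate acceptor beads (10 ug/mL final), 30 min dark, luminescence read.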
L3MBTL1 block: L3MBTL1 (human) inhibition; AID 485360; Q9Y468; actives 0.66% (n = 230,000); AlphaScreen L3MBTL1–H3K9me1 peptide binding; Potency, µM (highest dose often 57.1 µM), for the others: at the highest dose activity, negative = inhibition, hits mostly inhibitors; also: % is scaled to controls: 0 for no effect and ±100 for the full control effect; nearly all actives have a fitted effect of over 60% in size
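Read-out is AlphaScreen signal from streptavidin donor and nickel chelate acceptor beads (10 ug/mL final each) bridging L3MBTL1 (50 nM) and biotinylated K9-monomethylated H3(1-15) peptide (75 nM), after 30 min compound exposure at room temperature.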
BAZ2B inh: blocks human BAZ2B. AlphaScreen BAZ2B-H3K14Ac peptide displacement. Potency, µM (highest dose often 114 µM), for inactives: at the top dose activity change, negative = inhibition, hits mostly inhibitors. actives 4.4% (n = 360,000); also: % is scaled to controls: 0 for no effect and ±100 for the full control effect; nearly all actives have a fitted effect of over 60% in size
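BAZ2B (50 nM) with biotin-H3(5-23)K14Ac peptide (50 nM) in PBS pH 7.4, 0.01% Tween-20, preformed 30 min, then compound 30 min at room temperature; top concentration 110uM. AlphaScreen streptavidin donor/nickel chelate acceptor beads (10 ug/mL final), 20 min dark, signal read.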
G9a inh: G9a (human) methyltransferase inhibition. Q96KQ7. G9a H3K9 monomethylation, AlphaScreen, 2 h. Potency, µM (series often up to 102 µM), for the others: top-dose activity, negative = inhibition, most hits filed as inhibitors. actives 8.8% (n = 350,000); also: % is scaled to controls: 0 for no effect and ±100 for the full control effect; nearly all actives have a fitted effect of over 75% in size
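Readings reflect AlphaScreen signal from monomethyl-H3K9 antibody detection. HMT at 20 nM; substrate b-H3K9 500 nM; cofactor SAM 20 uM; 2 h RT reaction; compounds tested as titrations in qHTS with 15 min preincubation.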
JMJD2A Tudor: blocks the human JMJD2A Tudor domain; O75164; AID 504339; AlphaScreen JMJD2A-Tudor / H3K4me3 peptide binding; Potency, µM (highest dose often 114 µM), for inactives: at the top dose activity change, negative = inhibition, most hits filed as inhibitors; actives 4.4% (n = 390,000); also: % is scaled to controls: 0 for no effect and ±100 for the full control effect; nearly all actives have a fitted effect of over 50% in size
An asterisk follows results filed as active; ? = inconclusive; . = no result given; [ ] = dose if it differs, or a comment. Calls follow the shape of the dose curve; as a rule, active = well fitted inhibition curve with a large enough effect; inconclusive = small, poorly fitted or top-dose-only effect; inactive = no such curve, though single readings can be large or run the other way. Potency is read from the fitted curve at half-maximal effect.

SMILES	HP1b binding inh	L3MBTL1 block	BAZ2B inh	G9a inh	JMJD2A Tudor
COc1ccc(-c2ccc(SCC(=O)NCc3ccco3)nn2)cc1OC	0.7%	-2.0%	10.7%	-104.7%	?
CN(C)CCCN(C(=O)c1ccc2c(c1)CCCC2)c1nc2ccc(F)cc2s1	-21.1%	?	?	44.7µM*	?
CCN(N=Nc1cccc([N+](=O)[O-])c1)c1cccc([N+](=O)[O-])c1	-33.5%	.	?	?	?
COC(=O)c1sccc1NC(=O)Nc1cccc(F)c1	41.5%	3.9%	1.8%	-4.1%	5.6%
COc1ccc(Nc2cccc3ccccc23)cc1	?	-12.4%	?	22.6%[2.33 µM]	56.2µM*
Cc1ccc(Cl)cc1N1CCN(C(=O)CSc2ccsc2[N+](=O)[O-])CC1	-6.2%	?	50.1µM*	50.1µM*	?
CCCN1CCc2c(sc3nc(SCC)n(-c4ccccc4)c(=O)c23)C1	-18.6%	.	-9.1%	?	-35.7%
CC(=O)c1cc(C(=O)Nc2ccccc2C(=O)O)oc1C	13.6%	?	-24.8%	50.1µM*	56.2µM*
CCc1ccc2c(CN3CCc4ccccc43)cc(=O)oc2c1	44.8%	-8.3%	-34.9%	35.5µM*	-17.0%
COc1ccc(-c2nnc(SCC#CCO)o2)cc1OC	-6.1%	8.6%	-2.1%	15.8µM*	?
Cc1ccc(C(=O)N/N=C/c2ccoc2)cc1C	29.7%	.	?	.	?
CCCCc1nn2c(=O)cc(COC(=O)C(C)Oc3ccccc3)nc2s1 (centres undefined)	61.0%	.	2.0%	4.7%[59 µM]	-27.0%
N#Cc1nc(-c2ccc(COc3ccccc3)o2)oc1N1CCN(c2ccccc2)CC1	18.2%	.	?	?	-14.2%
Cc1ccc(CN2CCN(/N=C/c3ccc(C)s3)CC2)c(C)c1	?	-20.3%	35.5µM*	?	44.7µM*
O=C(Nc1ccc(N2CCN(C(=O)c3ccccc3)CC2)c(Cl)c1)c1ccc(Br)o1	32.6%	-9.6%	-34.8%	44.7µM*	-25.0%
CCN(Cc1ccccc1)C1CCN(Cc2ccc(SC)cc2)CC1	?	.	50.1µM*	?	2.51µM*
N#Cc1nc(-c2ccc(COc3ccc(Cl)cc3)o2)oc1N1CCN(c2ccccc2)CC1	10.8%	.	-7.9%	-7.5%[59 µM]	-16.6%
COc1ccc(-c2nc3ccccc3nc2-c2ccccc2)cc1OC	203.9%	39.2%	70.5%	144.3%	93.8%
O=S(=O)(c1ccc2c(c1)OCCO2)C1CCN(S(=O)(=O)c2c(F)cccc2F)CC1	.	.	.	.	-13.7%
COc1cc(C(=O)Nc2nnc(C(C)(C)C)s2)c([N+](=O)[O-])cc1OC	?	1.0%	-2.3%	10µM*	-7.4%[57.1 µM]
Cc1ccc(C(=O)Oc2ccc(/C=N/NC(N)=O)cc2)cc1	37.0%	-1.7%	?	28.2µM*	-7.2%
C=CCc1cccc2cc(C(=O)Nc3ccc(CC(=O)O)cc3)c(=O)oc12	-22.8%	-9.5%	31.6µM*	50.1µM*	-12.0%[11.4 µM]
O=C(/C=C/c1ccc(OC(F)F)cc1)OCC(=O)N1CCc2ccccc21	17.4%	-13.2%	7.2%	44.7µM*	-14.5%
Cc1ccc(OCc2cnc(Cl)s2)c(C)c1	160.8%	48.2%	288.6%	-4.3%	124.1%
Cc1ccc(S(=O)(=O)NCc2ccncc2)cc1	13.7%	.	10.3%	18.0%	-1.9%
SMILES	HP1b binding inh	L3MBTL1 block	BAZ2B inh	G9a inh	JMJD2A Tudor
O=C(NCCc1csc(-c2cccnc2)n1)c1ccc(Br)o1	55.5%	-9.0%	2.0%	20µM*	-17.6%
COc1ccc(/C=C(\C#N)c2nc(-c3cc(Cl)ccc3OC)cs2)cc1	34.9%	.	6.0%	-34.9%[59 µM]	-11.8%
CCc1ccc2[nH]c(=O)c(CN(CC3CCCO3)C(=S)NCc3ccco3)cc2c1 (centres undefined)	-6.6%	.	?	.	?
CCc1ccc(CNC(=O)C2CCCN(S(=O)(=O)c3ccc4c(ccn4C)c3)C2)cc1 (centres undefined)	10.5%[57 µM]	.	-4.6%	7.4%[59 µM]	-14.1%
COc1ccccc1/C=C1\N=C(C(C)(C)C)OC1=O	?	.	40.0%	84.0%	50.1µM*
COCCCn1c(C(=O)Nc2ccc3c(c2)OCO3)cc2c(=O)n3ccccc3nc21	10.3%	.	-3.7%	-5.1%	25.1µM*
O=c1c2ccccc2sn1-c1cc(S(=O)(=O)N2CCOCC2)ccc1N1CCOCC1	8.91µM*	-4.9%	3.55µM*	.	3.98µM*
COc1ccc(NC(=O)c2ccc(NC(=O)c3nc4nc(C)cc(C)n4n3)cc2)cc1	9.5%	3.2%	35.0%	35.5µM*	-15.3%
CCc1nc(C)cn1S(=O)(=O)c1cc(Br)c(C)cc1OC	5.0%	-11.8%	-18.7%	?	-18.6%
COc1cccc(N2CC(NC(=O)c3cccc(OC)c3OC)CC2=O)c1 (centres undefined)	13.6%	.	2.2%	?	-3.9%
CC1=C(C(=O)Nc2ccc(Cl)cc2)C(c2cccs2)n2nc(SCc3cccc(C)c3)nc2N1 (centres undefined)	37.3%	.	2.9%	9.1%[59 µM]	-3.8%
Cc1ccc(C)c(S(=O)(=O)N2CCN(C(=O)CSC(=S)N3CCCC3)CC2)c1	29.9%	9.6%	4.5%	50.1µM*	-12.1%
O=C(COc1ccccc1)N=C1SC2CS(=O)(=O)CC2N1Cc1ccccc1 (centres undefined)	32.0%	.	-32.2%	35.5%	-19.9%
